Data taken from PubChem BioAssay (NCI).
This is part of a sample that, as a whole, favours compounds with a hit. Of some 79,000 tested, about 15% had one in any assay. Calls of active or inactive are those of the source. Cut-off read from the data, not from the text of the source: active = growth inhibition above about 70%; inactive = the rest.

Experiment: NCI Yeast Anticancer Drug Screen. Data for the mec2-1 strain (AID 157)
Settings: S. cerevisiae mec2-1 strain, hits give high values
Experimental: Growth inhibition of yeast strains with defined genetic alterations is measured as a screen for potential anti-cancer activity. Selected strains with alterations in DNA damage repair or cell cycle control were exposed to compounds and growth inhibition was measured relative to vehicle treated controls. The strain used in this assay is mec2-1

[1] = at 5.0 µM (retest, dose inferred, filed as 0.5)
[2] = at 50.0 µM (retest, dose inferred, filed as 5.0)

Measured: growth inhibition

OC1CCCc2c1cc1ccc3cccc4ccc2c1c34 (stereo not given)
active: at 11.0 µM 99% | at 33.0 µM 96% | [2] 93% | at 50.0 µM 94.1% | at 100.0 µM 88%
inactive: at 1.2 µM -5% | at 3.7 µM -5% | [1] 12%

O=C1C(=O)c2ccccc2C=C1[N+](=O)[O-]
inactive: at 1.2 µM 2% | at 3.7 µM 5% | [1] 8% | at 11.0 µM 13% | at 33.0 µM 18% | [2] 13% | at 50.0 µM 29.4% | at 100.0 µM 35%

CN(C)c1ccc(Sc2ccc3nc(N)nc(N)c3c2)cc1
inactive: at 1.2 µM -28% | at 3.7 µM -28% | [1] 28% | at 11.0 µM -4% | at 33.0 µM 13% | at 100.0 µM 55%
active: [2] 80% | at 50.0 µM 89.3%

Cc1ccc(S(=O)(=O)NNC(=S)Nc2cccc3ccccc23)cc1
inactive: at 1.2 µM 3% | at 3.7 µM 2% | [1] -19% | at 11.0 µM 4% | at 33.0 µM 5% | [2] 33% | at 50.0 µM -14.4% | at 100.0 µM 4%

CC(=O)SCCC[Si](C)(C)CCCSC(C)=O
inactive: at 1.2 µM -3% | at 3.7 µM -3% | [1] -2% | at 11.0 µM -5% | at 33.0 µM 3% | [2] 46% | at 50.0 µM 53.6% | at 100.0 µM 35%
